Hits are enriched below; roughly 4.2% of the tested compounds scored in any of these assays.
NALP1 yeast inh: inhibitors of NALP1 inflammasome in yeast; S. cerevisiae NALP1/ASC/caspase-1 growth, X-gal OD620, 72 h; inhibition, % at 10 µM; 0.61% of 280,000 active; in the data active means inhibition mostly above about 24%, no sharp cut-off; inactive means mostly below about 32%
V-ATPase pH: yeast V-ATPase proton transport regulation by pHLuorin; S. cerevisiae, pHLuorin cytosolic pH fluorescence; response, % at 10 µM; 0.37% of 350,000 active; AID 504577; in the data active means response mostly above about 7.3%, no sharp cut-off; inactive means mostly below about 5.4%; further: actives read high
TIM10 inh: TIM10 yeast growth inhibition | inhibition, % at 10 µM | S. cerevisiae TIM10 strain growth, BacTiter-Glo luminescence, 24 h | 1.4% of 330,000 active | AID 463195;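 active means inhibition of 40% or more at the single tested concentration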;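 further: wild-type TIM10 isogenic control strain grown at permissive 25 °C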
NALP3 yeast inh: NALP3 inhibition in yeast; Yeast reconstituted NLRP3/ASC/caspase-1, beta-gal luminescence, 24 h; inhibition, % at 10 µM; 0.39% of 330,000 active;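 active means inhibition of 50% or more; inactive means inhibition below 50%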;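 further: plate controls were induced DMSO wells for no effect and uninduced yeast grown without galactose for full effect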
tim23-1 inh: growth inhibitors of tim23-1 mutant yeast. S. cerevisiae tim23-1 growth, BacTiter-Glo luminescence, 24 h. inhibition, % at 20 µM. 1.3% of 330,000 active. AID 463212;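 active means growth inhibition of the mutant yeast at or above 50%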;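 further: temperature-sensitive mutant grown at 25 °C; plate controls were DMSO-treated mutant yeast for no effect and medium wells lacking yeast for full effect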
tim10-1 inh: inhibits growth of tim10-1 mutant yeast | S. cerevisiae tim10-1 ts strain growth, BacTiter-Glo, 24 h | inhibition, % at 20 µM | 2.2% of 330,000 active;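 active means inhibition of at least 40%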;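 further: mutant grown at 25 °C; 0% = DMSO wells with yeast and 100% = wells holding no yeast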
tim10-1 confirm: tim10-1 yeast growth inhibition, confirmed | shares compounds with tim10-1 inh | S. cerevisiae tim10-1 ts strain growth, BacTiter-Glo, 24 h | inhibition, % at 20 µM | 56% of 7,400 active | AID 463213;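 active means inhibition of yeast growth at or above a set limit in either of two repeat tests at 20 µM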;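 further: tim10-1 mutant grown at permissive 25 °C to find synthetic lethal compounds; 0% = DMSO yeast wells and 100% = medium wells without yeast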
TIM10 conf: TIM10 yeast growth inhibition, confirmed; shares compounds with TIM10 inh; S. cerevisiae tim10 strain growth, BacTiter-Glo luminescence, 24 h; inhibition, % at 10 µM; 63% of 4,600 active; AID 463215;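 active means inhibition of yeast growth at or above a set limit in either of two replicates at 10 µM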;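 further: this counterscreen used the strain with wild-type TIM10; 0% = yeast with DMSO and 100% = medium wells lacking yeast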
tim23-1 confirm: tim23-1 yeast growth inhibition, confirmed | shares compounds with tim23-1 inh | S. cerevisiae tim23-1 growth, BacTiter-Glo luminescence, 24 h | inhibition, % at 20 µM | 83% of 4,400 active | AID 463218;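 active means inhibition above about 39% in either of two replicate wells at 20 µM, limit read from the data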;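 further: temperature-sensitive tim23-1 mutant grown at 25 °C; 0% = DMSO wells with yeast and 100% = medium wells without yeast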
* hit, by the source's call; · = no result given.

SMILES | NALP1 yeast inh | V-ATPase pH | TIM10 inh | NALP3 yeast inh | tim23-1 inh | tim10-1 inh | tim10-1 confirm | TIM10 conf | tim23-1 confirm
O=C(O)c1ccc(N/N=C/c2cn(Cc3ccc(F)cc3)c3ccccc23)cc1 | 7 | -3 | 12 | 12 | 33 | 2 | · | · | ·
COc1ccc(C(=O)Nc2cc(C(=O)O)cc(C(=O)O)c2)cc1Cl | 6 | 0 | -2 | 1 | 2 | 6 | · | · | ·
Cc1[nH]c2ccc(C(=O)N3CCN(c4ccccc4Cl)CC3)cc2c1C | 10 | -1 | 40* | 8 | 51* | 57* | 25 | 12 | 48*
Cc1ccc2c(c1)c(C1=c3ccccc3=NC1=O)c(O)n2C | -2 | 0 | 41* | 12 | 52* | 50* | 33* | 50* | 64*
Cc1cccc(-c2ccc3ncnc(NCc4cccs4)c3c2)c1 | · | 4 | 12 | 17 | 38 | 24 | · | · | ·
Cc1ccc(NC(=O)C/C(N)=N/OC(=O)c2ccccc2)cc1 | 7 | 7 | 69* | 16 | 51* | 55* | 76* | 80* | 75*
CN1C2CCC1/C(=C\c1ccccc1)C(=O)/C2=C\c1ccccc1 | -1 | 0 | 45* | 33 | 53* | 47* | 36* | 23 | 55*
O=C(NC1CC1)c1ccc2c(Cl)c3c(nc2c1)CCCC3 | -8 | 1 | 36 | -2 | 44 | 26 | · | · | ·
Clc1ccc2[nH]c3c(c2c1)CCc1cn[nH]c1-3 | 0 | 0 | 28 | 12 | 21 | 0 | · | · | ·
O=S(=O)(NCCSCc1ccc(Cl)c(Cl)c1)c1ccc2c(c1)OCCO2 | · | -5 | 53* | 12 | 55* | 47* | 33* | 36* | 49*
Cc1nn(-c2ccccc2)c(C)c1C(=O)OCC(=O)NC12CC3CC(CC(C3)C1)C2 | 4 | -1 | 54* | -4 | 62* | 43* | 49* | 34* | 54*
Cc1ccccc1NC1=NC(=S)N(c2ccccc2)C12CCOC(C)(C)C2 (centres undefined) | 18 | 6 | 37 | 3 | 30 | 37 | · | · | ·
O=C(N/N=C/c1ccccn1)c1sc2ccccc2c1Cl | 3 | 1 | 17 | 34 | 76* | 48* | 41* | · | 64*
O=C1NCCCC1C(=O)N1CCN(C(=O)c2ccco2)CC1 (centres undefined) | 17 | -1 | -1 | -5 | -10 | 1 | · | · | ·
O=C(NC12CC3CC(CC(C3)C1)C2)C12CC3CC(C1)CC(n1cnc(Cl)n1)(C3)C2 | 4 | -1 | 46* | 5 | 60* | 65* | 53* | 46* | 50*
O=C(Oc1ccccc1/C=C\C(=O)c1cc2ccccc2o1)c1ccccc1 | 28 | -4 | 50* | 27 | 50* | 47* | 41* | 31* | 49*
O=C1/C(=C/c2ccc(O)cc2)CCc2ccc([N+](=O)[O-])cc21 | 28 | -7 | 1 | 19 | 2 | 20 | · | · | ·
COc1cccc(OCc2cc(C(=O)N3CCC(c4ccncc4)CC3)no2)c1 | 21 | 0 | 13 | 16 | 32 | 34 | · | · | ·
Oc1c(Br)cc(Br)cc1/C=N/n1c(-c2ccccc2)n[nH]c1=S | -3 | -1 | 39 | 21 | 80* | 66* | 50* | · | 88*
Cc1[nH]c2ccccc2c1N=Nc1cc(C(=O)O)cc(C(=O)O)c1 | 18 | -7 | -8 | 23 | 4 | -3 | · | · | ·
O=C(O)c1ccc2c(=O)n3c(nc2c1)/C(=C/c1ccc(Cl)c(Cl)c1)CC3 | -20 | -4 | 13 | 4 | 21 | 6 | · | · | ·
CCOc1ccccc1NC(=O)c1c(NC(=O)CCC(=O)O)sc2c1CCCCC2 | -3 | -2 | 22 | 3 | 28 | 32 | · | · | ·
N/C(Cc1ccc(Cl)cc1)=N\OC(=O)c1ccccc1 | -2 | 2 | 87* | 43 | 69* | 53* | 17 | 1 | 44*
CC1=NN(c2ccccc2)C(=O)/C1=C\C=C1\N(C)c2ccccc2C1(C)C | 18 | -3 | -18 | 37 | -2 | -9 | · | · | ·
O=S(=O)(c1ccccc1)c1ncc(C(F)(F)F)cc1Cl | 25 | 1 | 23 | 46 | 53* | 46* | 22 | · | 51*
SMILES | NALP1 yeast inh | V-ATPase pH | TIM10 inh | NALP3 yeast inh | tim23-1 inh | tim10-1 inh | tim10-1 confirm | TIM10 conf | tim23-1 confirm
COCCCNC(=O)c1ccccc1Oc1ccccc1 | 6 | -1 | 12 | 3 | 3 | 4 | · | · | ·
O=C(c1ccc(CS(=O)(=O)Cc2ccccc2)cc1)N1CCCCC1 | 12 | -3 | -7 | 7 | 6 | -15 | · | · | ·
Cc1ccc(S(=O)(=O)N2CCN(C(=O)CCC(=O)OCC(=O)Nc3cccc(C#N)c3)CC2)cc1 | 15 | 1 | 8 | -9 | -6 | 14 | · | · | ·
O=C1c2ccccc2C(=O)C2OC12 (centres undefined) | 11 | · | 34 | -25 | 79* | 59* | 38* | · | 74*
CC1CC(C)CN(C(=O)c2ccc(-c3ccc([N+](=O)[O-])cc3)o2)C1 (centres undefined) | · | 10 | 56* | 13 | 63* | 69* | 19 | 58* | 46*
O=C(Nc1nc2c(Br)cccc2s1)C1CC1 | 11 | -3 | 20 | -1 | 80* | 46* | 36* | · | 76*
Cc1ccc2c(c1)N=C(c1ccccc1)CC(C(Cl)Cl)=N2 | -27 | 0 | 60* | 25 | 74* | 60* | 48* | 56* | 67*
CC(C(N)=O)N1c2cccc3cccc(c23)S1(=O)=O (centres undefined) | 16 | 0 | -4 | -3 | 9 | 17 | · | · | ·
CC(C)N1C2OC(C3OC4C(O3)N(C(C)C)S(=O)(=O)N4C(C)C)OC2N(C(C)C)S1(=O)=O (centres undefined) | -3 | 1 | 89* | 1 | 55* | 60* | 71* | 88* | 29
CC1(C)CC(=O)C2=C(C1)OC(N)=C(C#N)C21C(=O)N(Cc2ccccc2Cl)c2ccccc21 (centres undefined) | 4 | 4 | -13 | 17 | -6 | -11 | · | · | ·
Cc1ccc(/C(N)=N/OC(=O)c2cccs2)cc1 | 45 | -6 | 80* | 9 | 73* | 48* | 60* | 88* | 24
Clc1cccc(Cl)c1Cn1cnc2c(N3CCCCCC3)ncnc21 | -6 | 0 | 41* | 7 | 50* | 44* | 29 | 28* | 47*
O=C(NC(=S)Nc1cccc(Cl)c1Cl)C1CC1 | 18 | 6 | 41* | 21 | 51* | 43* | 16 | 24 | 32
Fc1cnc(N/N=C/c2ccc(-c3ccc(Br)cc3)o2)nc1N1CCOCC1 | -15 | 3 | 33 | 11 | 51* | 43* | 24 | · | 33
Cc1ccc(NS(=O)(=O)c2ccc(-c3cnc(C4CC4)o3)cc2)c(C)c1 | 5 | 3 | 1 | 1 | 51* | 53* | 17 | · | 38
N/C(=N\OC(=O)c1cc(-c2ccccc2)nc2ccccc12)c1cccnc1 | 29 | -1 | 71* | -19 | 80* | 52* | 66* | 77* | 30

Source: PubChem BioAssay
